# Bioassay records from PubChem BioAssay.
# The list is not random: actives were taken first. Their share in the collection is about 3.6%.
# Hsp90 Hop PPI = changes Hsp90-Hop TPR2A binding signal, up or down | Potency, µM (titrated, usually from 57 µM), inactives show at the highest dose activity change, negative = inhibition | AlphaScreen TPR2A-His6 binding biotin-Hsp90 C-terminal peptide | AID 595 | 0.44% of 71,000 active; active = well fitted curve in either direction with a large enough effect; inconclusive = small, poorly fitted or top-dose-only effect, or another doubt; also: % is scaled to controls: 0 for no effect and ±100 for the full control effect
# IkB signaling = inhibitors of IkB signaling in ABC-DLBCL cells; 0.04% of 110,000 active; AID 445; ABC-DLBCL IkBa-CBG/CBR dual luciferase ratio, 4 h; response scale: scaled: untreated 0%, proteasome inhibitor 100%; Potency, µM (doses to about 57.1 µM), inactives show at the highest dose IkBa stabilization activation; active = well fitted curve in the direction sought with a large enough effect in the signal ratio, not every such curve was filed as active; inconclusive = small, poorly fitted or top-dose-only effect, or a change in a side signal; the % refers to the signal ratio;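 also: the direction sought is a rising ratio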
#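 In this assay, an IκBα–CBG68 fusion accumulates when IKK-driven degradation is blocked; native CBR normalizes for cell number. OCI-Ly3 cells were treated 4 h with compound and doxycycline, then green and red light read after Chroma-Glo addition.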
# Tau filament bind = tau filament binding; P10636; recombinant tau filaments, thioflavin S fluorescence, 15 h; filaments grown with octadecylsulfate alongside compound; Potency, µM (doses to about 57.1 µM), for the others: top-dose activity change, negative = inhibition; 2% of 71,000 active; AID 596;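 also: % is scaled to controls: 0 for no effect and ±100 for the full control effect; actives lower thioflavin S fluorescence by blocking filaments or displacing dye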
#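 Tau 2 uM in ThS buffer dispensed; compound added; 60 uM ODS added (finals 1 uM tau, 30 uM ODS); 15 h 37 C; fluor ex450/em510.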
# ALOX15 inhib = inhibitors of human 15-lipoxygenase (ALOX15) | P16050 | purified 15hLO-1, xylenol orange hydroperoxide absorbance | Potency, µM (titrated, usually from 57.1 µM), for inactives: at the highest dose activity change, negative = inhibition, most hits filed as inhibitors | 1.4% of 74,000 active; also: % is scaled to controls: 0 for no effect and ±100 for the full control effect; nearly all actives have a fitted effect of over 55% in size
# Target sequence (P16050 whole entry, looked up): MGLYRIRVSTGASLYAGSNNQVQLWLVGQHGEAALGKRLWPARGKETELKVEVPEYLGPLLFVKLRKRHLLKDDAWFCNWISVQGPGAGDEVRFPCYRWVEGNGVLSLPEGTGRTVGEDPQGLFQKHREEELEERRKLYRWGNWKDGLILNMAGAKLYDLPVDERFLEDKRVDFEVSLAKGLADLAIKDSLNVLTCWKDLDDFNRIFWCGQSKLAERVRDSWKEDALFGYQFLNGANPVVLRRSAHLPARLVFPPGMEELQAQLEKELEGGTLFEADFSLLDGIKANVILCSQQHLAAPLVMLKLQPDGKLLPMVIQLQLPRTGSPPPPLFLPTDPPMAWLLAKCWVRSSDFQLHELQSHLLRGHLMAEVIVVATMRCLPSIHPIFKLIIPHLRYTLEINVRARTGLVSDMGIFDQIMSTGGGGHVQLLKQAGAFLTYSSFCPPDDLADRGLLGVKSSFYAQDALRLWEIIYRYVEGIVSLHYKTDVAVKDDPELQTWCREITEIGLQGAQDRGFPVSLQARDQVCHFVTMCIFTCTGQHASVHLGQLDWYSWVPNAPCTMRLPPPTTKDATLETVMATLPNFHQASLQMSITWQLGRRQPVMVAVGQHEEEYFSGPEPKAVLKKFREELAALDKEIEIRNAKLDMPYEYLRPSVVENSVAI
#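 Hydroperoxide formed from arachidonic acid (50 uM) by purified human 15hLO-1 (40 nM) oxidizes ferrous iron, and the ferric-xylenol orange complex is read at 573 versus 405 nm. Compounds were preincubated 15 min; reaction ran 6 min at room temperature.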
# CRE Fsk mod = modulators of forskolin-stimulated CRE signaling in CHO cells. Potency, µM (top dose mostly 38.2 µM), inactives show at the highest dose activity change, negative = inhibition, hits mostly activators. CHO CRE-bla reporter (cAMP response element driving beta-lactamase), forskolin EC10, beta-lactamase ratio. AID 662. 2.5% of 71,000 active; active = well fitted activation curve with a large enough effect in the signal ratio, with a control signal flat, not every such curve was filed as active; inconclusive = small, poorly fitted or top-dose-only effect, or effect the other way, or a change in a side signal; the % refers to the signal ratio; also: % of control where 0% means no effect
#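 Cells were plated overnight at 37 °C, exposed to compound titrations plus EC10 NKH 477 for 3 h, then given CCF4 dye for 2 h at room temperature. Blue/green (460/530 nm) ratio was converted to %Activity and AC50 values calculated.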
# * = called active by the depositor; i = inactive; ? = inconclusive; . = no result given; ! = not active in a repeat; [ ] = dose if it differs, or a comment. Unless noted, calls follow the shape of the dose curve; as a rule, active = well fitted curve in the direction sought with a large enough effect; inconclusive = small, poorly fitted or top-dose-only effect, or another doubt; inactive = no such curve, though single readings can be large; an effect the other way counts as inactive or inconclusive. Potency is read from the fitted curve at half-maximal effect.
SMILES,Hsp90 Hop PPI,IkB signaling,Tau filament bind,ALOX15 inhib,CRE Fsk mod
COCCNc1ncnc2ccc(-c3ccccc3C(F)(F)F)cc12,-12.5%,3.3%[11.4 µM],0.0%,25.1µM*,?
Cc1cc(/C=N/n2cnnc2)c(C)n1-c1cc(Cl)ccc1Cl,-11.8%,3.7%,-2.2%,15.0%,2µM*
COc1ccc(CNc2ncnc3ccc(-c4ccccc4OC)cc23)c(OC)c1,-15.5%,6.5%[11.4 µM],i,-3.2%,?
CCOC(=O)c1[nH]c2ccccc2c1NC(=O)c1ccc(C)c(C)c1,.,2.5%,.,.,.
COc1ccc(-n2c(Cc3cccn3C)nnc2SCC(=O)N2CCCc3ccccc32)cc1,-15.8%,?,3.8%,12.6µM*,-12.2%
CCN(CC)c1ccc(NC(=O)C2CC3CCC2C3)cc1 (stereo unspecified),-29.4%,0.4%,25.1µM*,-23.0%,4.6%
CCC(=O)N1CCc2cc(S(=O)(=O)NCCC(=O)NCc3ccc(OC)cc3)ccc21,.,-1.4%,.,.,.
CC1=CCc2c(cc3oc(C)cc(=O)c3c2O)OC1,.,.,.,20µM*,.
CCOCCc1nnc(NC(=O)c2cc(OC)c(OC)c(OC)c2)s1,-1.2%,3.0%,-14.2%,-2.3%,10µM*
COC(=O)c1c(-c2cccnc2)csc1NC(=O)c1cc(C)on1,-13.3%,?,1.5%,?,2.51µM*
COc1cccc(-c2cc(C(=O)Nc3cc(C)on3)no2)c1,-4.7%,-0.1%,i,-12.7%,-10.7%
Cc1cc(-c2ccc(Cl)cc2)n2nc(N)nc2n1,-3.2%,-0.1%,3.3%,3.4%,12.6µM*
CCOC(=O)c1ccc(NC(=O)CCCn2nc(C)c3sc4ccccc4c3c2=O)cc1,.,-1.5%,.,.,.
C/C=C/Cn1c(N(C)Cc2ccccc2)nc2c1c(=O)[nH]c(=O)n2C,-8.1%,-0.8%,0.2%,-6.3%,10µM*
Cc1ccc2oc(=O)n(CCNC(=O)Nc3ccccc3Cl)c2c1,.,0.3%,.,.,.
Cc1c(C(=O)Nc2ccc(N3CCOCC3)cc2)oc2ccccc12,-4.1%,?,25.1µM*,-6.7%,?
CCOc1ccc(CCNC(=O)c2cn(-c3ccc(OC)cc3)c(=O)c3ccccc23)cc1OCC,.,2.2%,.,.,.
Cc1sc2ncnc(NCc3ccco3)c2c1C,-4.5%,1.2%,-22.9%,?,?
COc1cc(C(=O)OCC(=O)c2cc(C)n(C)c2C)cc(NC(=O)c2ccco2)c1OC,3.8%,-1.9%,30.4%,-1.0%,3.16µM*
O=C(O)c1cc(N=Nc2ccc([N+](=O)[O-])cc2)ccc1O,-28.2%[11 µM],?,31.6µM*!,-0.4%[11.4 µM],-8.6%[7.6 µM]
CCc1c(C)sc(NC(=O)c2ccco2)c1C(=O)N1CCCCC1,-2.0%,-3.4%,-0.1%,-23.6%,?
CC(C)C(=O)N1CCN(c2ccc(NC(=O)c3ccc(Br)o3)cc2)CC1,-2.7%,-0.7%,-8.0%,5.6%,1.9%
COc1ccccc1OCC(=O)Nc1cc(-c2ccc(C)cc2)no1,.,-0.9%,.,.,.
N#CC1=C(N)SC(N)=C(C#N)C1c1ccnc2ccccc12,?,0.0%,i,3.98µM*,?
CCn1c(=O)c(C(=O)NCc2ccc(OC)c(OC)c2)c(O)c2ccccc21,-0.8%,?,9.4%,-6.3%,1.58µM*
SMILES,Hsp90 Hop PPI,IkB signaling,Tau filament bind,ALOX15 inhib,CRE Fsk mod
CCOC(=O)C1=C(CNCc2ccccc2Cl)NC(=O)NC1c1ccc2c(c1)OCO2 (stereo unspecified),-11.7%,?,15.8µM*,-22.8%,?
C/C(=C\C(=O)c1ccc(C)o1)Nc1ccc2c(c1)OCO2,-15.3%,-3.3%,12.6µM*,-14.1%,?
COC(=O)c1scc(-c2ccc(C)cc2)c1S(=O)(=O)N1CCN(c2ccc(OC)cc2)CC1,.,-1.0%,.,.,.
CC(C)C(=O)N(c1ccc2oc(=O)sc2c1)S(=O)(=O)c1cccs1,-9.0%,-1.3%,-18.4%,20µM*,?
Cc1ccc2c(c1)sc1nc(-c3cc4cc(Cl)ccc4oc3=O)cn12,.,0.9%,.,.,.
CC(=O)Oc1ccc(N(C(C)=O)S(=O)(=O)c2cccs2)cc1,-0.3%,-1.4%,-2.1%,8.8%,-0.8%
Cc1cc(C)n2nc(C(=O)Nc3ccc4c(c3)OCO4)nc2n1,-6.7%,1.3%,31.6µM*,-10.5%,5.2%
CN(C)c1ccc(-c2ccc3ncnc(NCc4ccccc4)c3c2)cc1,-17.7%,1.4%[11.4 µM],2.51µM*,-6.4%,?
Cc1sc2ncnc(SCC(=O)NC(=O)NCc3ccco3)c2c1C,-0.9%,-0.5%,45.4%,-19.4%,12.6µM*
COc1ccc(C)cc1NC(=O)c1cc2c(C)nc3ccccc3c2o1,2.0%,1.7%,0.6%,2.3%,?
Cc1c(S(=O)(=O)Nc2cccc(Cl)c2)c(=O)n(C)c(=O)n1C,-2.1%,-1.3%,-7.6%,3.2%,2µM*
Cc1ccc(-c2nc(-c3cccnc3)no2)cc1,3.2%,?,18.0%,6.0%,?
COc1ccc(NC(=O)N2CCN(S(=O)(=O)c3ccc4c(ccn4C)c3)CC2)c(OC)c1,.,2.1%,.,.,.
O=C(COC(=O)c1cc(-c2ccco2)nc2ccccc12)NCc1ccc2c(c1)OCO2,-0.7%,?,12.6µM*,?,?
O=C(COC(=O)c1ccccc1)NCc1ccco1,-2.8%,0.1%,-0.9%,-26.1%,-4.8%
O=C(N1CCN(c2ccccn2)CC1)N1c2ccccc2Sc2ccccc21,-3.2%,-2.4%,-7.0%,-1.2%,10µM*
COc1ccc2ncc3c(-c4ccc(C)c(C)c4)nn(CC(=O)Nc4ccccc4)c3c2c1,.,0.8%,.,.,.
CCOC(=O)c1c(NC(=O)CSc2nnc(C)s2)sc2c1CCN(C)C2,?,0.0%,13.0%,?,?
CN(C)c1ccc(NC(=O)c2cc3c(=O)n4ccccc4nc3n2C)cc1,-13.4%,-2.3%,-83.8%,-17.6%,10µM*
CCOc1ccc(-c2nc(CSc3nncs3)cs2)cc1OC,2.1%,-2.7%,0.5%,-3.2%,5.01µM*
COc1ccc(Cc2nc(-c3cccs3)no2)cc1OC,-3.0%[2.3 µM],4.8%,-0.3%,-3.5%,3.98µM*
Cc1ccc(N=Nc2c(O)ccc3cc(S(=O)(=O)O)ccc23)cc1,?,-0.7%[11.4 µM],3.16µM*,-7.7%[11.4 µM],-9.8%[7.6 µM]
CCOC(=O)C1=C(C)NC(=O)NC1c1ccc(OC(C)C(=O)O)c(OC)c1 (stereo unspecified),12.6µM*,1.1%,6.3%,25.1µM*,13.0%
CCOc1ccccc1N1CCN(S(=O)(=O)CC)CC1,-5.6%,-0.8%,-23.2%,-19.1%,-7.8%
CCOC(=O)CS(=O)(=O)c1nc(-c2ccccc2)cc(C(F)(F)F)n1,-2.0%,?,20µM*,-20.5%,?
CCN(CC)S(=O)(=O)c1ccc(NC(=O)CN(c2ccccc2)S(=O)(=O)N(C)C)cc1,.,1.4%,.,.,.
